Screening results as filed in PubChem BioAssay.
SENP8 block-1: inhibitors of human SENP8 protease | Q96LD8 | recombinant SENP8, Nedd8 substrate fluorescence | inhibition, % at 20 µM | 360,000 tested, 0.64% active; in the data active means inhibition mostly above about 40%, no sharp cut-off; inactive means mostly below about 27%
SENP6 block: inhibitors of human SENP6 protease; Q9GZR1; Recombinant SENP6 catalytic domain, aminoluciferin luminescence; inhibition, % at 10 µM; 330,000 tested, 1.8% active;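 active means inhibition above about 50% at the single tested dose, limit read from the data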;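 further: plate controls were DMSO wells with enzyme for no effect and DMSO wells lacking enzyme for full effect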
Target sequence (Q9GZR1 628-1112 limits assumed): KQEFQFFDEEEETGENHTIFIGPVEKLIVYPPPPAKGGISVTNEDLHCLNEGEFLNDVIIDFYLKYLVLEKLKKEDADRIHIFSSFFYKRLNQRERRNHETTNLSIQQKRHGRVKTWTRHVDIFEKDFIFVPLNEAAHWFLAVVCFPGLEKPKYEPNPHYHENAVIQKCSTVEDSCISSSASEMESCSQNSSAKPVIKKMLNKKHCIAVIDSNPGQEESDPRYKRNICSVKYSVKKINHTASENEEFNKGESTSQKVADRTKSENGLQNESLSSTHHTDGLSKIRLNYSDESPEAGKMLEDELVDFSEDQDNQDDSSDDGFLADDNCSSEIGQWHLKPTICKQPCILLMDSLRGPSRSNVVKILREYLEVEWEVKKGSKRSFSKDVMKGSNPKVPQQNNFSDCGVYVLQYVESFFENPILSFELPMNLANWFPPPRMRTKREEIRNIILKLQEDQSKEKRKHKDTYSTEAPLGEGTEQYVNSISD
PPC-1+TRAIL kill: compounds killing PPC-1 cancer cells with TRAIL present (potentiator screen, no TRAIL-free arm). cell killing (% activity), % at 4 µM or 5 µM. 220,000 tested, 0.41% active. PPC-1 cells + TRAIL, ATPLite viability luminescence. AID 1443;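 active means cell killing above 50% in the first pass at 4 µM, then a duplicate retest at 5 µM averaging 50% or more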;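 further: plate controls were cells with TRAIL plus DMSO for no effect and medium-only wells lacking cells for full effect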
SENP8 block-2: blocks the human protease SENP8; AID 2540; 330,000 tested, 1.2% active; inhibition, % at 10 µM; Q96LD8; purified SENP8, Z-RLRGG-aminoluciferin cleavage, luminescence; in the data active means inhibition above about 50%
SENP7 inh: inhibitors of human SENP7 protease. Q9BQF6. recombinant SENP7, Z-RLRGG-aminoluciferin luminescence, 40 min. inhibition, % at 5 µM. 330,000 tested, 1.5% active;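 active means inhibition above about 50% at the single test dose, limit read from the data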;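 further: plate controls were DMSO with enzyme for no effect and no enzyme buffer wells for full effect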
TRAIL sens C8: caspase-8 TRAIL sensitization; AID 624354; 360,000 tested, 1% active; inhibition (viability loss, TRAIL sensitization), % at 10 µM; NB7+C8 cells + TRAIL, ATPlite viability luminescence;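 active means compounds causing at least 50% loss of cell viability in the single-dose screen, relative to plate controls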
* marks the source's active call; other numbers are inactive results. Only some compounds are listed: those with a hit (about 3% of all), similar ones and a draw of the others.

Results for COc1ccccc1N1C(=O)c2cccc3cccc(c23)C1=O ?
SENP8 block-1: 13; SENP6 block: -27; SENP8 block-2: -6; SENP7 inh: 8; TRAIL sens C8: -16

What do the screens show for `CN(N)c1nc(-c2ccccc2)nnc1C(F)(F)F`?
SENP8 block-1: 32; SENP6 block: -10; PPC-1+TRAIL kill: -6; SENP8 block-2: 5; SENP7 inh: 7; TRAIL sens C8: -17

Results for CN(CCO)c1cc(N2CCCCC2)c2nonc2c1[N+](=O)[O-] ?
SENP8 block-1: 27; SENP6 block: 16; PPC-1+TRAIL kill: 6; SENP8 block-2: -7; SENP7 inh: -7; TRAIL sens C8: 4

How did CC(=O)Oc1cc2cccc(OC(C)=O)c(=O)c2c(OC(C)=O)c1OC(C)=O do in these assays?
SENP8 block-1: 44*; SENP6 block: 17; PPC-1+TRAIL kill: 15; SENP8 block-2: 1; SENP7 inh: -5; TRAIL sens C8: 33

Results for Cc1noc(C)c1NC(=O)N1C[C@H](O)COC[C@H]2O[C@@H](CC(=O)NCC3CCCCC3)CC[C@@H]21 ?
SENP8 block-1: 5; TRAIL sens C8: -2

Results for COc1cc2c(cc1OC)C(c1ccccc1)N(C(=O)CCl)CC2 (stereo not given) ?
SENP8 block-1: 10; SENP6 block: -19; PPC-1+TRAIL kill: 11; SENP8 block-2: -5; SENP7 inh: 3; TRAIL sens C8: 86*

What do the screens show for `Cc1ccc2nc(N3C(=O)C(O)=C(C(=O)c4ccc(C)o4)C3c3ccco3)sc2c1` (stereo not given)?
SENP8 block-1: -132; SENP6 block: 78*; SENP8 block-2: 64*; SENP7 inh: 76*; TRAIL sens C8: -19

How did CCOC(=O)Cc1csc(SCC(=O)Nc2oc(C)c3c(C)n[nH]c(=O)c23)n1 do in these assays?
SENP8 block-1: 0; SENP6 block: 0; SENP8 block-2: -2; SENP7 inh: 8; TRAIL sens C8: -10

Results for O=C(NCc1cccnc1)c1cc(C2CCCCN2S(=O)(=O)c2cccc3cccnc23)on1 (stereo not given) ?
SENP8 block-1: 12; TRAIL sens C8: -3

How did Oc1ccc(/C=N/NC(=S)Nc2cccnc2)c(O)c1O do in these assays?
SENP8 block-1: 56*; PPC-1+TRAIL kill: 4; TRAIL sens C8: -18

How did CCc1ccc2nc(N3C(=O)C(O)=C(C(=O)c4ccco4)C3c3cccs3)sc2c1 (stereo not given) do in these assays?
SENP8 block-1: -114; SENP6 block: 55*; PPC-1+TRAIL kill: 28; SENP8 block-2: 30; SENP7 inh: 38; TRAIL sens C8: 28

Results for CCOc1ccccc1NC(=O)c1nc(S(=O)(=O)Cc2ccccc2)ncc1Cl ?
SENP8 block-1: 6; SENP6 block: -4; SENP8 block-2: -4; SENP7 inh: 0; TRAIL sens C8: 96*

What do the screens show for `OC(c1ccccc1)(c1nc(-c2cccc3cccnc23)cs1)C(F)(F)F` (stereo not given)?
SENP8 block-1: -59; TRAIL sens C8: -4

How did CO/N=C/C(=N\Nc1ccc(C)cc1)C(=O)c1ccc(OC)cc1 do in these assays?
SENP8 block-1: 51*; SENP6 block: -3; PPC-1+TRAIL kill: 6; SENP8 block-2: -1; SENP7 inh: -6; TRAIL sens C8: 5

How did CCCn1c(Nc2nc3ccccc3n2C)nc2ccccc21 do in these assays?
SENP8 block-1: -293; SENP6 block: -11; PPC-1+TRAIL kill: 7; SENP8 block-2: -11; SENP7 inh: -8; TRAIL sens C8: 53*

How did CCc1ccc(/C=C2\SC(=S)N(CCCC(=O)N3CCN(C)CC3)C2=O)cc1 do in these assays?
SENP8 block-1: 41*; TRAIL sens C8: 87*

How did Oc1ccc(-c2csc(-c3cccnc3)n2)cc1O do in these assays?
SENP8 block-1: 12; SENP6 block: -13; PPC-1+TRAIL kill: 7; SENP8 block-2: -3; SENP7 inh: 0; TRAIL sens C8: 23

What do the screens show for `COc1ccccc1C(=O)Nc1nnc(-c2ccc(F)cc2)s1`?
SENP8 block-1: -135; SENP6 block: 30; SENP8 block-2: 23; SENP7 inh: 33; TRAIL sens C8: 21

What do the screens show for `O=C(/C=C/c1ccc(OC(F)F)cc1)Nc1cccc(S(=O)(=O)NC2=NCCCCC2)c1`?
SENP8 block-1: -8; SENP6 block: -3; SENP8 block-2: -3; SENP7 inh: -3; TRAIL sens C8: 57*

What do the screens show for `S=C(NCCc1ccccn1)Nc1ccccc1Cl`?
SENP8 block-1: 14; SENP6 block: -3; PPC-1+TRAIL kill: 0; SENP8 block-2: 1; SENP7 inh: 3; TRAIL sens C8: 1

How did Cc1cccc(-c2cnn(-c3cccc([N+](=O)[O-])c3)c2N)c1 do in these assays?
SENP8 block-1: 15; SENP6 block: 5; PPC-1+TRAIL kill: -9; SENP8 block-2: -8; SENP7 inh: 2; TRAIL sens C8: -6

What do the screens show for `Cc1nc(NCC2CCCO2)nc2c1C(=O)CC(C)C2` (stereo not given)?
SENP8 block-1: 17; SENP6 block: -20; PPC-1+TRAIL kill: -12; SENP8 block-2: -4; SENP7 inh: 9; TRAIL sens C8: 52*

What do the screens show for `Cc1cccc(NC(=O)CCCN2C(=O)C(c3ccccc3)Oc3cccnc32)c1C` (stereo not given)?
SENP8 block-1: 5; SENP6 block: -10; SENP8 block-2: -1; SENP7 inh: -11; TRAIL sens C8: -2

How did O=C(NNC1CC(=O)N(c2ccc(Br)cc2)C1=O)c1ccccn1 (stereo not given) do in these assays?
SENP8 block-1: 8; SENP6 block: 11; PPC-1+TRAIL kill: 29; SENP8 block-2: -3; SENP7 inh: 5; TRAIL sens C8: -6

Results for CCC(C(=O)O/N=C(\N)c1ccccc1)c1ccccc1 (stereo not given) ?
SENP8 block-1: 5; SENP6 block: -6; PPC-1+TRAIL kill: 11; SENP8 block-2: -2; SENP7 inh: -3; TRAIL sens C8: 71*

What do the screens show for `C/C(=N\Nc1ccc(C(=O)c2c(C)cc3ccccn23)cc1[N+](=O)[O-])c1ccc(O)cc1`?
SENP8 block-1: 62*; SENP6 block: -1; PPC-1+TRAIL kill: -3; SENP8 block-2: -4; SENP7 inh: -1; TRAIL sens C8: 24

How did O=C1C(=Cc2cccc(Cl)c2)CCc2ccccc21 do in these assays?
SENP8 block-1: 5; TRAIL sens C8: 9

How did O=C1Nc2ccccc2C1=Nc1cccc([N+](=O)[O-])c1 do in these assays?
SENP8 block-1: 13; SENP6 block: -7; SENP8 block-2: -4; SENP7 inh: 2; TRAIL sens C8: -8

How did Cc1ccc(C)c(C(O)c2ncc(-c3cccc(F)c3)[nH]2)c1 (stereo not given) do in these assays?
SENP8 block-1: 18; TRAIL sens C8: -5

What do the screens show for `CCOC(=O)C1(C)/C(=N/Nc2cccc(Cl)c2)C(=O)C(=O)N1c1ccccc1` (stereo not given)?
SENP8 block-1: 43*; SENP6 block: -1; PPC-1+TRAIL kill: 4; SENP8 block-2: 9; SENP7 inh: 3; TRAIL sens C8: 1

What do the screens show for `COc1ccc(-c2cc(C(=O)N3CCN(c4ncccn4)CC3)c3ccccc3n2)cc1`?
SENP8 block-1: inactive; SENP6 block: -11; SENP8 block-2: -2; SENP7 inh: 10; TRAIL sens C8: 64*

Results for O=c1ccc2c(ccc3ncccc32)o1 ?
SENP8 block-1: -121; TRAIL sens C8: -2
